These results are taken from PubChem BioAssay.

Assay [1] in a line: growth inhibition of DIPG cells – cell-based, MIPE5.0 library, qHTS (AID 1347068; cut-off not given, nearly all actives have IC50 up to about 30 µM). Conditions: SU-DIPG-XXV viability. A general note: qHTS replaces the single test concentration by a dilution series.
Assay [2] can be described thus: MELAS cybrid and Rieske KO viability enhancers – cell-based, MELAS cybrids, Rieske KO mouse fibroblasts, CellTiter-Glo, primary screen (AID 1508586;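 active = mean z-score across replicates of 1.96 or higher in either the MELAS or the Rieske mutant cell line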;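 also: z relative to plate mean and SD of compound and empty wells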). Conditions: low glucose.
Assay [3] is described as follows: viability loss with induced miR-34 in A549 – imaging, A549 dox-inducible miR-34, nuclei and caspase counts, primary screen (AID 1347080;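 active = compounds whose cell count with miR-34 switched on is under 0.7 times the count with it off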). The following applies: A549 miR-34 inducible, Hoechst nuclei count, 48 h.
Assay [4] is described as follows: growth inhibition of DIPG cells – cell-based, MIPE4.0 library, CellTiter-Glo luminescence, qHTS (AID 1347066; cut-off not given, nearly all actives have AC50 up to about 30 µM;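 also: cells exposed to compound for 48 hours before readout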). Conditions: SU-DIPG-VI viability, CellTiter-Glo ATP luminescence. For orientation: ATP-based viability assays read luminescence as a measure of living cells.
Assay [5] is described as follows: compounds altering HSF1 focus formation in cells – imaging, Selleck Cancer Library (AID 1347162; in the data active = plate-normalised HSF1 focus index below about 0.46). The following applies: human cells, HSF1 nuclear foci imaging, at 10 µM; SSMD: measured here: HSF1 foci SSMD mean; cell count: measured here: cell number; plate-normalised HSF1 focus index: stronger effect = lower value.
Assay [6] can be described thus: drug combination growth inhibition, ovarian cancer – cell-based, oncology-focused library, rucaparib conditional, profiling panel (AID 1508598). Conditions: patient-derived ovarian cancer cells, CellTiter-Glo viability, 144 h, stronger effect = lower value.
Assay [7] is described as follows: JHH-DIPG-1 glioma cell viability, MIPE5.0 library, CellTiter-Glo luminescence, qHTS (AID 1347067; cut-off not given, nearly all actives have AC50 up to about 26 µM;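 also: cells exposed to compound for 48 hours before readout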). The following applies: JHH-DIPG-1 glioma viability, CellTiter-Glo ATP luminescence.
Assay [8] can be described thus: blockers of cellular phospholipid synthesis – cell-based, LOPAC library, screen 4, primary screen (AID 1347384; call rule not given here). The following applies: animal cells, phospholipid biosynthesis inhibition screen; at 10 µM.
A short description of assay [9]: chitosan synthesis blockers in C. neoformans – flow cytometry, Cibacron Brilliant Red staining (AID 1347148; call rule not given here;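 also: compound exposure lasted three days at 37 degrees C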). Conditions: Cryptococcus neoformans chitosan, stronger effect = lower value; at 10 µM unless noted.
Where [10] appears, read: MELAS cybrid survival, CellTiter-Glo 48 h, stronger effect = higher value.
Where [11] appears, read: Rieske KO mouse fibroblast survival, CellTiter-Glo 72 h.
Where [12] appears, read: stronger effect = lower value, cell number ratio, induced over uninduced.
Setting [13] is: measured here: relative caspase fold change +Dox/-Dox.
The mark [14] stands for this setting: measured here: total cells with miR-34 induction, stronger effect = lower value.
Where [15] appears, read: measured here: total cells without miR-34 induction.

Several values for one entry are separate records, joined by “and”; a condition that tells them apart may be missing. Equal entries are not always repeated. Inconclusive results are not listed. Activity calls are given as the source filed them.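 The calls were made as follows, unless noted: active = normalized viability below 100% at a tested concentration; inactive = the rest.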

`COc1ccc(CC2c3cc(OC)c(OC)cc3CC[N+]2(C)CCC(=O)OCCCCCOC(=O)CC[N+]2(C)CCc3cc(OC)c(OC)cc3C2Cc2ccc(OC)c(OC)c2)cc1OC` (stereo not given): the compound was classed as inactive in [1]. The z-score is -0.594 (inactive) and -1.25 (inactive) and -0.066 (inactive) in [2] (setting [10]); -0.336 and -0.215 and -0.301 in assay [2] (setting [11]).

Regarding `Oc1c(Cl)cc(Cl)cc1Sc1cc(Cl)cc(Cl)c1O`, the fold change in [3] (setting [12]) is 0.771 (inactive); in [3] (setting [13]) it was 1.86. Further, the cell count is 8360 in [3] (setting [14]) and 10800 in assay [3] (setting [15]).

In the case of `CC1CCN(CCCC(=O)c2ccc(F)cc2)CC1`, the fold change in assay [3] (setting [12]) is 0.922 (inactive) and 0.888 (inactive) and 0.964 (inactive); in assay [3] (setting [13]), 0.574 and 0.823 and 1.18. The cell count in assay [3] (setting [14]) is 9000 and 9720 and 9030; in assay [3] (setting [15]), 9760 and 10900 and 9370.

As to `Cc1nccn1CC1CCc2c(c3ccccc3n2C)C1=O` (stereo not given), the compound was classed as inactive in [4]. Besides, the z-score in assay [2] (setting [10]) was -0.478 (inactive) and 0.555 (inactive) and 0.267 (inactive); in assay [2] (setting [11]), 0.23 and 0.514 and 0.91.

For orientation: viability means a read-out of living cells in per cent, often relative to untreated cells. For `CC(c1cc2ccccc2s1)N(O)C(N)=O` (stereo not given), in assay [4], the call was inactive. Besides, the SSMD in [5] was 2.48. For the same compound, the cell count in [5] is 7010. Also, in assay [5], the plate-normalised HSF1 focus index is 1.14 (inactive). In addition, the z-score is -0.393 (inactive) and -0.528 (inactive) and -0.827 (inactive) in assay [2] (setting [10]); 0.713 and 0.986 and 1.26 in [2] (setting [11]). In addition, the viability in assay [6] (at 0.000305 µM, OCI-C5x cells, with rucaparib 10 µM, 100% = cells with rucaparib alone) was 111% (inactive); in assay [6] (at 0.000305 µM, OCI-C5x cells, without rucaparib) it was 124% (inactive); in assay [6] (at 0.000305 µM, OCI-P5x cells, with rucaparib 20 µM, 100% = cells with rucaparib alone), 77.5% (active); in [6] (at 0.000305 µM, OCI-P5x cells, without rucaparib) it was 83.5% (active); in assay [6] (at 0.00122 µM, OCI-C5x cells, with rucaparib 10 µM, 100% = cells with rucaparib alone), 98.9% (active); in assay [6] (at 0.00122 µM, OCI-C5x cells, without rucaparib), 121% (inactive). For the same compound, the viability is 61% (active) in [6] (at 0.00122 µM, OCI-P5x cells, with rucaparib 20 µM, 100% = cells with rucaparib alone); 79.9% (active) in assay [6] (at 0.00122 µM, OCI-P5x cells, without rucaparib); 128% (inactive) in [6] (at 0.00488 µM, OCI-C5x cells, with rucaparib 10 µM, 100% = cells with rucaparib alone); 122% (inactive) in assay [6] (at 0.00488 µM, OCI-C5x cells, without rucaparib); 48.8% (active) in assay [6] (at 0.00488 µM, OCI-P5x cells, with rucaparib 20 µM, 100% = cells with rucaparib alone); 63.4% (active) in assay [6] (at 0.00488 µM, OCI-P5x cells, without rucaparib). The viability in assay [6] (at 0.0195 µM, OCI-C5x cells, with rucaparib 10 µM, 100% = cells with rucaparib alone) was 119% (inactive); in assay [6] (at 0.0195 µM, OCI-C5x cells, without rucaparib), 125% (inactive); in assay [6] (at 0.0195 µM, OCI-P5x cells, with rucaparib 20 µM, 100% = cells with rucaparib alone), 47.6% (active); in [6] (at 0.0195 µM, OCI-P5x cells, without rucaparib) it was 63.9% (active); in [6] (at 0.0781 µM, OCI-C5x cells, with rucaparib 10 µM, 100% = cells with rucaparib alone), 103% (inactive); in assay [6] (at 0.0781 µM, OCI-C5x cells, without rucaparib), 125% (inactive). Moreover, the viability is 97.3% (active) in assay [6] (at 0.0781 µM, OCI-P5x cells, with rucaparib 20 µM, 100% = cells with rucaparib alone); 118% (inactive) in assay [6] (at 0.0781 µM, OCI-P5x cells, without rucaparib); 113% (inactive) in [6] (at 0.313 µM, OCI-C5x cells, with rucaparib 10 µM, 100% = cells with rucaparib alone); 121% (inactive) in [6] (at 0.313 µM, OCI-C5x cells, without rucaparib); 115% (inactive) in assay [6] (at 0.313 µM, OCI-P5x cells, with rucaparib 20 µM, 100% = cells with rucaparib alone); 123% (inactive) in assay [6] (at 0.313 µM, OCI-P5x cells, without rucaparib). Further, the viability is 109% (inactive) in assay [6] (at 1.25 µM, OCI-C5x cells, with rucaparib 10 µM, 100% = cells with rucaparib alone); 124% (inactive) in assay [6] (at 1.25 µM, OCI-C5x cells, without rucaparib); 106% (inactive) in [6] (at 1.25 µM, OCI-P5x cells, with rucaparib 20 µM, 100% = cells with rucaparib alone); 124% (inactive) in assay [6] (at 1.25 µM, OCI-P5x cells, without rucaparib); 113% (inactive) in assay [6] (at 5 µM, OCI-C5x cells, with rucaparib 10 µM, 100% = cells with rucaparib alone); 129% (inactive) in [6] (at 5 µM, OCI-C5x cells, without rucaparib). The viability in [6] (at 5 µM, OCI-P5x cells, with rucaparib 20 µM, 100% = cells with rucaparib alone) is 105% (inactive); in assay [6] (at 5 µM, OCI-P5x cells, without rucaparib), 116% (inactive).

Consider `CNS(=O)(=O)Cc1ccc2[nH]cc(CCN(C)C)c2c1`, for which the compound was called inactive in assay [4]. The z-score is -0.261 (inactive) and 0.654 (inactive) and -0.798 (inactive) in assay [2] (setting [10]); -0.042 and 0.351 and -0.245 in assay [2] (setting [11]).

With `O=C(O)c1cc(O)c(O)c(O)c1`, the fold change in assay [3] (setting [12]) was 0.943 (inactive); in [3] (setting [13]), 4.52. The cell count in assay [3] (setting [14]) was 11500; in assay [3] (setting [15]), 12200.

In the case of `Cc1ccc(C(=O)Nc2ccc(S(=O)(=O)O)c3cc(S(=O)(=O)O)cc(S(=O)(=O)O)c23)cc1NC(=O)c1cccc(NC(=O)Nc2cccc(C(=O)Nc3cc(C(=O)Nc4ccc(S(=O)(=O)O)c5cc(S(=O)(=O)O)cc(S(=O)(=O)O)c45)ccc3C)c2)c1`, the compound was classed as inactive in assay [7], in assay [1] and in assay [8]. Also, the cell count in [3] (setting [15]) was 10200 and 13600 and 11000. Further, the results for the z-score in assay [2] (setting [10]) and in assay [2] (setting [11]) were 0.0857 (inactive) and -0.401, respectively.

Turning to `CC1CCC(NC(=O)N(CCCl)N=O)CC1` (stereo not given), the figures for the fold change in assay [3] (setting [12]) and in assay [3] (setting [13]) were 0.814 (inactive) and 5.15, respectively. Also, the cell count worked out at 9380 in assay [3] (setting [14]) and 11500 in assay [3] (setting [15]).

`NS(=O)(=O)c1cc(C(=O)O)c(NCc2ccco2)cc1Cl`: the call in [4] was inactive. Also, the z-score in assay [2] (setting [10]) was -0.297 (inactive) and -0.16 (inactive) and 0.0353 (inactive); in assay [2] (setting [11]) it was 0.703 and -0.228 and 0.451.

A word on the AC50: it is the midpoint of the concentration-response curve, whichever way the signal moves. Consider `CC(C)(C)NC(=O)[C@@H]1CN(Cc2cccnc2)CCN1C[C@@H](O)C[C@@H](Cc1ccccc1)C(=O)N[C@H]1c2ccccc2C[C@H]1O`, for which the AC50 in [4] is 20.9 µM (active). The z-score in [2] (setting [10]) is -0.264 (inactive); in assay [2] (setting [11]) it was 0.0624.

As for `Fc1ccc(C(c2ccc(F)cc2)N2CCN(C/C=C/c3ccccc3)CC2)cc1`, the outcome in assay [4] and in [8] was inactive. In addition, in [9], the fold fluorescence is 3.48 [at 123.6 µM] (inactive). The z-score in [2] (setting [10]) was -1.68 (inactive) and -0.773 (inactive); in assay [2] (setting [11]) it was -0.315 and -0.0521.
